Experiment [1] in a line: qHTS assay to identify small molecule agonists of the estrogen receptor alpha (ER-alpha) signaling pathway in the presence of an antagonist - cell viability counter screen (AID 1259386).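 Further: series mostly up to about 92 µM; cells exposed to compounds for 22 h at 37 °C before the viability read; nearly all actives have a fitted effect of over 30% in size.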 An outline of the steps:
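In this counter screen, compound effects on VM7Luc4E2 viability were tested in the presence of the antagonist ICI-182,780 at 10.0nM final. Compounds were dosed at 15 concentrations, exposure lasted 22hr, and the CellTiter-Fluor signal was read.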
A general note: Quantitative high-throughput screening tests each substance at several concentrations.

The target of experiment [2] is Progesterone receptor (Homo sapiens) (UniProt P06401). The experiment is described as follows: qHTS assay to identify small molecule agonists of the progesterone receptor (PR) signaling pathway (AID 1346784; calls by dose curve; further: nearly all actives have a fitted effect of over 30% in size). An outline of the steps: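 Compounds were tested for PR agonism in HEK 293T cells bearing a beta-lactamase gene under UAS control. Treatment lasted 16 hr at 37C; signal came from fluorescence of a FRET substrate.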

Experiment [3] has the same target. The experiment is described as follows: qHTS assay to identify small molecule antagonists of the progesterone receptor (PR) signaling pathway (AID 1346795; active means well fitted inhibition curve with a large enough effect in the signal ratio in the repeat runs, not every such curve was filed as active; the % refers to the signal ratio; further: potency means the concentration at half of the fitted maximal effect). An outline of the steps: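 In HEK293T cells bearing the PR-UAS-bla reporter, compound effects on promegestone-driven (1 nM) beta-lactamase expression are assessed after 16 hr using a fluorescent FRET substrate incubated 2 hr at room temperature.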

Experiment [4] can be described thus: qHTS assay to identify small molecule agonists of the TGF-beta/Smad signaling pathway (AID 1346859; active means well fitted activation curve with a large enough effect in the signal ratio in the repeat runs, not every such curve was filed as active; the % refers to the signal ratio; further: series mostly up to about 77 µM). In outline: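 Each well held 4,000 SBE-bla HEK 293T cells incubated overnight before compound addition; 5 hr later the cleavable FRET substrate went on for 2 hr at room temperature, and fluorescence was read at two emissions.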
Experiment [5] has as its target Thyrotropin-releasing hormone receptor (Homo sapiens) (UniProt P34981). The experiment is described as follows: qHTS assay to identify small molecule antagonists of the thyrotropin-releasing hormone receptor (TRHR) signaling pathway (AID 1346877; active means well fitted inhibition curve with a large enough effect in the repeat runs, not every such curve was filed as active; further: series mostly up to about 51 µM). In outline: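 Kinetic fluorescence (3 min, 1 s resolution) following stimulation with TRH at 1 nM final; HEK293 cells bearing human TRHR; 5 min compound preincubation at RT; concentration-response over 15 points, triplicates.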

Experiment [6] shares this target. Put plainly: qHTS assay to identify small molecule agonists of the thyrotropin-releasing hormone receptor (TRHR) signaling pathway (AID 1346891; calls by dose curve; further: series mostly up to about 58 µM). An outline of the steps:
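Screening of agonists relied on calcium signalling in HEK293 cells expressing human TRHR: dye loading 2 h at 37 °C preceded compound addition and a 3-min fluorescence time course.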

Experiment [7] is described as follows: Human pregnane X receptor (PXR) small molecule agonists, qHTS cell viability counter screen (AID 1346977). Further: nearly all actives have a fitted effect of over 50% in size. Further: potency means the concentration at half of the fitted maximal effect. An outline of the steps: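 Tox21 qHTS format; PXR-Luc HepG2, 2,000/well, charcoal-stripped FBS 5%. Cpd exposure 24hr. Read: CellTiter-Fluor fluorescence, multiplexed with luciferase.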
The nature of experiment [8]: Caspase-3/7 induction in HepG2 cells by small molecules, qHTS assay (AID 1346978). Further: nearly all actives have a fitted effect of over 15% in size. In outline: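 Caspase-3/7 induction was measured by Caspase-Glo 3/7 luminescence (30 min, room temperature) after a 17 hr compound exposure of wild-type HepG2 cells seeded at 2,000 per well and pre-incubated 5 hr.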
Experiment [9] can be described thus: Caspase-3/7 induction in CHO-K1 cells by small molecules, qHTS assay (AID 1346980). Further: nearly all actives have a fitted effect of over 15% in size. An outline of the steps:
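Luminescent Caspase-Glo 3/7 read (30min, room temperature) quantified apoptosis induction. Cells were wild-type CHO-K1, treated with compound for 17hr at 37 C and 5% CO2.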

A short description of experiment [10]: Caspase-3/7 induction in HepG2 cells by small molecules, qHTS cell viability counter screen (AID 1346981). Further: nearly all actives have a fitted effect of over 30% in size. Further: potency means the concentration at half of the fitted maximal effect. An outline of the steps:
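In this quantitative HTS counter screen, compounds delivered in DMSO were left on unmodified HepG2 cells for 16 hr at 37 C. Viability was then determined fluorometrically with CellTiter-Fluor, in parallel with caspase-3/7 induction in the same wells.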

The target of experiment [11] is Nuclear receptor subfamily 1 group I member 2 (Homo sapiens) (UniProt O75469). Put plainly: Human pregnane X receptor (PXR) small molecule agonists, qHTS assay (AID 1346982). Further: nearly all actives have a fitted effect of over 35% in size. Further: potency means the concentration at half of the fitted maximal effect. An outline of the steps: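 Reporter HepG2 cells expressing PXR-Luc are cultured in charcoal-stripped FBS (5%), treated with compounds for 24 hr at 37 C, and assayed by ONE-Glo luminescence after 30 min at room temperature.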

Experiment [12] concerns the target Acetylcholinesterase (Homo sapiens) (UniProt P22303). The experiment is described as follows: Acetylcholinesterase (AChE) small molecule antagonists: colormetric cell-based qHTS assay (AID 1347395; calls by dose curve; further: nearly all actives have a fitted effect of over 30% in size). An outline of the steps: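 AChE inhibition read colorimetrically via DTNB–thiocholine in SH-SY5Y cells. Compound 30 min, substrate 90 min, both 37 C.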
Experiment [13] in a line: qHTS assay to identify small molecule antagonists of the progesterone receptor (PR) signaling pathway - cell viability counter screen (AID 1346798). Further: series mostly up to about 92 µM; nearly all actives have a fitted effect of over 50% in size. An outline of the steps:
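Following a 4 hr attachment, PR-UAS-bla HEK293T cells in charcoal-stripped FBS medium were exposed to compounds with R5020 for 16 hr; CellTiter-Glo was added and luminescence read after 30 min at room temperature.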

The nature of experiment [14]: qHTS assay to identify small molecule agonists of the progesterone receptor (PR) signaling pathway - cell viability counter screen (AID 1346799; calls by dose curve; further: nearly all actives have a fitted effect of over 45% in size). In outline:
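Here, 3,000 PR-UAS-bla HEK293T cells per well were treated with compounds for 16 hr after a 6 hr preincubation at 37C and 5% CO2; cell viability is the CellTiter-Glo luminescence signal.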

A short description of experiment [15]: qHTS assay to identify small molecule antagonists of the TGF-beta/Smad signaling pathway - cell viability counter screen (AID 1346824). Further: nearly all actives have a fitted effect of over 50% in size. In outline:
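Cytotoxicity counter-screen run in the same wells as the beta-lactamase Smad reporter read: CellTiter-Glo luminescence after 30 min at room temperature. HEK 293T SBE-bla cells had 5 hr compound exposure at 37 C with TGF-beta1 (0.25 ng/mL stock).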

Experiment [16] in a line: Caspase-3/7 induction in CHO-K1 cells by small molecules, qHTS cell viability counter screen (AID 1346979). Further: nearly all actives have a fitted effect of over 35% in size. Further: potency means the concentration at half of the fitted maximal effect. An outline of the steps: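 CellTiter-Fluor viability check, qHTS format: wild-type CHO-K1, 16hr compound treatment, 1hr reagent incubation, fluorescence read.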
Experiment [17] is described as follows: qHTS assay to identify small molecule agonists of the TGF-beta/Smad signaling pathway - cell viability counter screen (AID 1346829). Further: top concentration of the series differs between compounds; nearly all actives have a fitted effect of over 45% in size. An outline of the steps: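 Tox21 qHTS format: SBE-bla HEK 293T cells treated with DMSO-dissolved compounds for 5 hr; CellTiter-Glo luminescence after 30 min at room temperature.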
Experiment [18] concerns the target Nuclear receptor subfamily 1 group I member 2 (Homo sapiens) (UniProt O75469). The experiment is described as follows: CYP3A4 induction through human pregnane X receptor (PXR) by small molecules, qHTS assay (AID 1346984). Further: nearly all actives have a fitted effect of over 40% in size. An outline of the steps: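 Induction measured in HepG2-based DPX-2 cells co-expressing human PXR and a CYP3A4 promoter-driven luciferase. After a 24-hour compound exposure, cells received CYP3A4 luciferin substrate at 3uM final for 3 hours, and light output was then recorded.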

Experiment [19] has the same target. Put plainly: Human pregnane X receptor (PXR) activation by small molecules, qHTS assay (AID 1346985). Further: nearly all actives have a fitted effect of over 40% in size. An outline of the steps:
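DPX-2 cells (HepG2 co-transfected with a PXR response element and a CYP3A4-promoter luciferase construct) were seeded at 2,000 per well, rested 5 hr at 37C, then exposed to DMSO-dissolved compounds for 24 hr. Activation was read as luciferase luminescence.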

SMILES strings stand for the structures. “And” between values parts separate entries of the source, which are not always exact repeats. Equal values may be shown once. Values without a mark were called inactive. Results filed as inconclusive are left out. The source made the active and inactive calls. Unless noted, the call rests on the fitted dose curve; in most records, active means well fitted curve in the direction sought with a large enough effect in the repeat runs; inconclusive means weak or mixed curves; inactive means no such curve, though single readings can be large; an effect the other way counts as inactive or inconclusive.

This passage reports Potency and outcome results from PubChem BioAssay (Tox21).

Thyrotropin-releasing hormone receptor (Homo sapiens), sequence (P34981 whole entry, looked up): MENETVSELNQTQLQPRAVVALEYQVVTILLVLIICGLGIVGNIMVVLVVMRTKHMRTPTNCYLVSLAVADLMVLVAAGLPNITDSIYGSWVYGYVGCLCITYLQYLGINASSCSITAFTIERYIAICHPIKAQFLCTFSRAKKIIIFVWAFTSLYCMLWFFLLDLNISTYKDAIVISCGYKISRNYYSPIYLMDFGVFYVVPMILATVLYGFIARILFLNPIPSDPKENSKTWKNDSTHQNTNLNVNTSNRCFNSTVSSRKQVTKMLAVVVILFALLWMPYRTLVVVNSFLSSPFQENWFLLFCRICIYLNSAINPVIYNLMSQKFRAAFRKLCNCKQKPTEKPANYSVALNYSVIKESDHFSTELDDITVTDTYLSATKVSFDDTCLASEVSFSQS
Progesterone receptor (Homo sapiens), sequence (P06401 whole entry, looked up): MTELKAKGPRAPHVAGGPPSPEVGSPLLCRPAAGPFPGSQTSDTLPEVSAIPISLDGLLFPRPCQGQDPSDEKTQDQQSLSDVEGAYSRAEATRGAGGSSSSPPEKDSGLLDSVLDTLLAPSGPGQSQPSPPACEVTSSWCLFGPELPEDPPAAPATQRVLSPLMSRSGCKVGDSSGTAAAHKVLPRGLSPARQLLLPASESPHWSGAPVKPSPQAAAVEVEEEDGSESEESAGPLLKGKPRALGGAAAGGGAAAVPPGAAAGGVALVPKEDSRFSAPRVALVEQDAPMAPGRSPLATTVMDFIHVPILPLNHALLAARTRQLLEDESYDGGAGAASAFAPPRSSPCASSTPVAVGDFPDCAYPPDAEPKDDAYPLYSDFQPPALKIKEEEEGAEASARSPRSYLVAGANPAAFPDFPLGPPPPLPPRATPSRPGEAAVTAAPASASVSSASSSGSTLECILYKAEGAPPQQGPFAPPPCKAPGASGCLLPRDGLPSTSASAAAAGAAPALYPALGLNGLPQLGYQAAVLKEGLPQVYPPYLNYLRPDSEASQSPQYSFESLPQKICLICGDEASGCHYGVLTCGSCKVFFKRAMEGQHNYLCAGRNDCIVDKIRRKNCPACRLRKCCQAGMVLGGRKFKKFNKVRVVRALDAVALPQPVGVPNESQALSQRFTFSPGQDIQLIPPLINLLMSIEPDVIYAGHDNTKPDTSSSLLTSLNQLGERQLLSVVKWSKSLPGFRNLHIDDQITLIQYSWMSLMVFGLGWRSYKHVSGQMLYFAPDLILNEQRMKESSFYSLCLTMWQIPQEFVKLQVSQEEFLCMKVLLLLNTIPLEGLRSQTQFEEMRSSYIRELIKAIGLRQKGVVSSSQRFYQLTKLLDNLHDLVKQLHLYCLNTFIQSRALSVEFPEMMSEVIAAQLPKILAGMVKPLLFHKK
Nuclear receptor subfamily 1 group I member 2 (Homo sapiens), sequence (O75469 whole entry, looked up): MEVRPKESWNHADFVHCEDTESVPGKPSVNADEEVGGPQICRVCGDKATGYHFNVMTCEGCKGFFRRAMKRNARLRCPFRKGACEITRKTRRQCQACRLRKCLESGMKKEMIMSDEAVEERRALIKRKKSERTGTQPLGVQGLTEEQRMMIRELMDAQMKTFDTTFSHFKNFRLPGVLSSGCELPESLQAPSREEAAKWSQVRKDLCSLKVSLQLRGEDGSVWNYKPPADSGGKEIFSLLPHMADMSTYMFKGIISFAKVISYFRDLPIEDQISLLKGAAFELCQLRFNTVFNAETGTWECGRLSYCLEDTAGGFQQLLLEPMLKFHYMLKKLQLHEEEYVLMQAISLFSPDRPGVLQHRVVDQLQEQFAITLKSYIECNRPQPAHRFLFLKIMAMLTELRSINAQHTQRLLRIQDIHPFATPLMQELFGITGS
Acetylcholinesterase (Homo sapiens), sequence (P22303 whole entry, looked up): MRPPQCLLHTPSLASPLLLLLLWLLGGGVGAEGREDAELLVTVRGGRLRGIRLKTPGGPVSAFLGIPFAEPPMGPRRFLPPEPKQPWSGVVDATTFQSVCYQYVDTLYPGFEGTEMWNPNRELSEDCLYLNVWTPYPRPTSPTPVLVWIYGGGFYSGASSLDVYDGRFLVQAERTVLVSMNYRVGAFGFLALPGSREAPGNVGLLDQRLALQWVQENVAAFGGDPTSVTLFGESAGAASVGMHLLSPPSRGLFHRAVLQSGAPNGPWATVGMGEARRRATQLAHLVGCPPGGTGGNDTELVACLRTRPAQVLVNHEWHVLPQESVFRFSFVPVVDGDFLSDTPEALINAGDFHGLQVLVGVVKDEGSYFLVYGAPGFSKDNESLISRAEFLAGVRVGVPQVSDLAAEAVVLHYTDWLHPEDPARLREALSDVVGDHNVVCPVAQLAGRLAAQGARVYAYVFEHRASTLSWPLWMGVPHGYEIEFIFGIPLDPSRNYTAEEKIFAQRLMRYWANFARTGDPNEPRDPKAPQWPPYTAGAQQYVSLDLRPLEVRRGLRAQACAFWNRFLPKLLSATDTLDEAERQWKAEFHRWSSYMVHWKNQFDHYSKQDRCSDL

Consider `CCOc1cccc(C2(N3CCN(c4ccccc4)CC3)CCC(C)CC2)c1` (stereo not drawn), for which the Potency entry in experiment [1], in experiment [2], in experiment [3], in [5], in experiment [7] and in [8] was “inactive” each time. For the same compound, the Potency entry in experiment [9], in experiment [10] and in experiment [11] was “inactive” each time. Also, the result in [4], in [6] and in experiment [12] was inactive.
Turning to `O=C(O)c1ccc(=O)[nH]c1`, the Potency result in experiment [1], in experiment [2], in experiment [3], in experiment [5], in experiment [7] and in [8] was “inactive” throughout. Moreover, the Potency entry in [9], in [11] and in experiment [12] was “inactive” each time. The compound was called inactive in [4] and in experiment [6].
As for `C[C@@H]1C[C@@H]([C@H](O)CC2CC(=O)NC(=O)C2)C(=O)[C@@H](C)C1`, the Potency result in experiment [1], in experiment [2], in [13], in experiment [14], in [15] and in experiment [5] was “inactive” in each case. Besides, the Potency entry in experiment [8] is “inactive”. Also, in experiment [4], the result was inactive. Further, the Potency in experiment [7] is 342 nM (active) and 1.22 µM (active) and 1.19 µM (active); in experiment [16] it was 24.2 nM (active) and 68.6 nM (active) and 188 nM (active); in experiment [10], 121 nM (active) and 1.72 µM (active) and 750 nM (active).
In the case of `CCCC[P+](CC)(CCCC)CCCC` (tested in a mixture with another compound), the Potency entry in [1], in experiment [2], in [13], in experiment [14], in experiment [17] and in experiment [5] was “inactive” throughout. Moreover, the Potency result in experiment [7], in experiment [8], in experiment [16], in [10] and in [11] was “inactive” each time. Moreover, the result in experiment [4] and in experiment [6] was inactive.
Regarding `Nc1ccccc1C(=O)OCC(O)CO` (stereo not drawn), the Potency entry in [1], in experiment [2], in experiment [13], in experiment [14], in experiment [15] and in experiment [5] was “inactive” in each case. Besides, the Potency entry in experiment [7], in experiment [8], in [16], in experiment [9], in [10] and in experiment [11] was “inactive” in each case. The Potency entry in experiment [12] is “inactive”. In addition, in experiment [4], the call was inactive.
For `C[Si](Cn1cncn1)(c1ccc(F)cc1)c1ccc(F)cc1`, the Potency entry in [1], in experiment [2], in experiment [15], in experiment [17], in experiment [5] and in experiment [8] was “inactive” in each case. In addition, the Potency entry in experiment [9] and in [12] was “inactive” in each case. Also, the Potency in experiment [3] was 15.4 µM (active); in [11] it was 31.6 µM (active) and 15.4 µM (active). Also, the result in [4] and in experiment [6] was inactive.
For `Cc1ccccc1`, the Potency entry in experiment [1], in [2], in [13], in experiment [14], in experiment [15] and in experiment [5] was “inactive” each time. The Potency entry in experiment [7], in experiment [8], in experiment [16], in [10], in experiment [11] and in [19] was “inactive” in each case. In experiment [12], the Potency result is “inactive”. The compound was classed as inactive in experiment [4], in experiment [6] and in experiment [18].
Take `CCOC(C(=O)OCCN(C)C)(c1ccccc1)c1ccccc1`: the Potency result in experiment [1], in [2], in [13], in experiment [14], in [15] and in experiment [17] was “inactive” in each case. In addition, the Potency result in experiment [5], in experiment [8], in experiment [16], in experiment [9] and in experiment [12] was “inactive” each time. Further, the result in experiment [4] and in experiment [6] was inactive. The Potency in experiment [11] is 13.3 µM (active).
